Reference: PubChem BioAssay
Values joined by “and” are separate entries in the source; they are usually repeats but may differ in a detail not shown here. Equal entries are not always repeated. Active and inactive are the calls of the source.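 The calls were made as follows, unless noted: active = normalized viability below 100% at a tested concentration; inactive = the rest.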

Columns and labels:
[1] = Wnt pathway potentiators raising nuclear beta-catenin – imaging, WNT3A-conditioned medium, mouse C2C12, NPC library, primary screen (AID 1117326; in the data active = nuclear beta-catenin stimulation mostly above about 4.2%, no sharp cut-off; inactive = mostly below about 10%); details: stronger effect = higher value
[2] = stimulators of insulin release from INS-1E, primary screen, cell-based, 5 mM glucose, NPC library (AID 1117329;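 active = compound raises insulin release from rat beta cells at 5 mM glucose, no numeric limit stated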); details: rat INS-1E insulin secretion, at 10 µM, stronger effect = higher value
[3] = growth inhibition of GSK3B-pretreated HCT116 cells – cell-based, CellTiter-Glo, 0.2 to 20 µM (AID 1117336;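 active = compounds lowering colon cancer cell viability after pretreatment blocking the GSK3B kinase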); details: HCT116 viability after GSK3B inhibitor, at 20 µM, stronger effect = higher value
[4] = inhibition of endothelial tube formation, primary screen, imaging, VEGF stimulated, CD31 staining, tube area, NPC library (AID 1117340;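 active = compound that reduces growth-factor-driven endothelial tube area in a mixed cell culture, no cutoff stated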); details: VEGF-stimulated ADSC/ECFC co-culture, at 10 µM, stronger effect = higher value
[5] = GLP1 release stimulators, primary, NCI-H716, NPC library (AID 1117341;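 active = compound raises GLP1 secretion from the human gut endocrine cells, with no numeric limit stated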); details: NCI-H716 cells, at 10 µM, stronger effect = higher value
[6] = HCT116 colon cancer cell growth inhibition, primary screen, CellTiter-Glo luminescence, NPC library (AID 1117342;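 active = compounds that lower survival of HCT116 colon cancer cells in the luminescence readout, no numeric limit stated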); details: at 20 µM (top of the series)
[7] = reduced SW480 viability measured with CellTiter-Glo, NPC library, primary (AID 1117343;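 active = compounds that lower viability of the colon cancer cells in the luminescence readout, with no numeric limit stated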); details: CellTiter-Glo luminescence; at 20 µM (top of the series)
[8] = NPC library primary testing for decreased DLD-1 cell viability via CellTiter-Glo (AID 1117346;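 active = compounds that lower survival of DLD-1 colon cancer cells in the luminescence readout, no cutoff given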); details: DLD-1 viability, CellTiter-Glo luminescence; at 20 µM (top of the series)
[9] = target: 6-phosphogluconate dehydrogenase, decarboxylating (Homo sapiens) (UniProt P52209); experiment: inhibition of human phosphogluconate dehydrogenase – biochemical, recombinant enzyme, NADPH absorbance, primary screen (AID 1159550;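 active = at least 20% inhibition of 6-phosphogluconate dehydrogenase activity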); details: recombinant 6PGD, NADPH absorbance 341 nm; at 10 µM; stronger effect = higher value
[10] = modulation of C. elegans fzo-1 (AID 1259413; call rule not given here;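 also: fzo-1 mutant C. elegans worms in liquid wells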); details: C. elegans fzo-1 modulator screen, mean read-out; stronger effect = higher value
[11] = EMT-state selective cytotoxicity in co-culture – imaging, PC-3E GFP, TEM4-18 mCherry, primary screen (AID 1345086;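 active = compounds killing one labelled cell type while sparing the other, by normalised counts and ratio limits, not self-fluorescent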;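 as to all read-outs here: cells exposed to compound for 72 h before imaging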;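 as to red/green cell ratio (normalised): normalised mesenchymal count divided by normalised epithelial count so high means epithelial killing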); details: PC-3E GFP / TEM4-18 mCherry co-culture, imaging cell counts, at 1 µM; for red/green cell ratio (normalised): actives lie on both sides, counts scaled to control wells, 1 = unselective
[12] = MELAS cybrid and Rieske KO viability enhancers – cell-based, MELAS cybrids, Rieske KO mouse fibroblasts, CellTiter-Glo, primary screen (AID 1508586;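 active = mean z-score across replicates of 1.96 or higher in either the MELAS or the Rieske mutant cell line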;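 also: z relative to plate mean and SD of compound and empty wells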); details: low glucose
[13] = drug combination growth inhibition, ovarian cancer – cell-based, oncology-focused library, rucaparib conditional, profiling panel (AID 1508598); details: patient-derived ovarian cancer cells, CellTiter-Glo viability, 144 h, stronger effect = lower value
[14] = target: NAD(+) hydrolase SARM1 (Homo sapiens) (UniProt Q6SZW1); experiment: blocking NAD cleavage by SARM1 SAM-TIR – cell lysate, NAD-Glo luminescence (AID 1508614;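 active = compound whose remaining NAD level is above about 45 nM, limit read from the data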;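 also: higher remaining NAD means stronger inhibition of SARM1 NADase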); details: SAM-TIR HEK293T lysate NADase, at 1 µM, stronger effect = higher value
[15] = target: Mitogen-activated protein kinase 7 (Homo sapiens) (UniProt Q13164); experiment: Gal4-ERK5 driven luciferase induction – cell-based, HTS, primary screen (AID 1508626;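 active = luciferase signal above three times the same-plate solvent-only control wells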;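 also: luciferase driven by Gal4-ERK5 fusion binding five Gal4 sites before minimal TATA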); details: HeLa Gal4-ERK5 transactivation, 18 h, at 5 µM, stronger effect = higher value
F380Y = experiment: BK channel mutant inhibitors and activators – cell-based, U2OS BacMam, thallium flux, beta subunits, selectivity assay, profiling panel (AID 1259406;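 active = thallium flux through the channel raised or lowered by more than 3 SD from vehicle-only wells, actives on both sides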;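 also: initial slope of Thallos dye fluorescence rise after thallium is added; log ratio against the mean of 0.3% DMSO vehicle wells on the same plate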); details: U2OS BacMam BK variants, at 30 µM
F380Y/beta1 = experiment: as above; details: U2OS BacMam BK variants, at 30 µM
F380Y/beta2Delta = experiment: as above; details: U2OS BacMam BK variants, at 30 µM
[16] = measured here: epithelial PC-3E GFP cell survival
[17] = measured here: mesenchymal TEM4-18 mCherry cell survival
[18] = MELAS cybrid survival, CellTiter-Glo 48 h, stronger effect = higher value
[19] = Rieske KO mouse fibroblast survival, CellTiter-Glo 72 h

Sequence of NAD(+) hydrolase SARM1 (Homo sapiens) (Q6SZW1 whole entry, looked up, the tested form may be a part): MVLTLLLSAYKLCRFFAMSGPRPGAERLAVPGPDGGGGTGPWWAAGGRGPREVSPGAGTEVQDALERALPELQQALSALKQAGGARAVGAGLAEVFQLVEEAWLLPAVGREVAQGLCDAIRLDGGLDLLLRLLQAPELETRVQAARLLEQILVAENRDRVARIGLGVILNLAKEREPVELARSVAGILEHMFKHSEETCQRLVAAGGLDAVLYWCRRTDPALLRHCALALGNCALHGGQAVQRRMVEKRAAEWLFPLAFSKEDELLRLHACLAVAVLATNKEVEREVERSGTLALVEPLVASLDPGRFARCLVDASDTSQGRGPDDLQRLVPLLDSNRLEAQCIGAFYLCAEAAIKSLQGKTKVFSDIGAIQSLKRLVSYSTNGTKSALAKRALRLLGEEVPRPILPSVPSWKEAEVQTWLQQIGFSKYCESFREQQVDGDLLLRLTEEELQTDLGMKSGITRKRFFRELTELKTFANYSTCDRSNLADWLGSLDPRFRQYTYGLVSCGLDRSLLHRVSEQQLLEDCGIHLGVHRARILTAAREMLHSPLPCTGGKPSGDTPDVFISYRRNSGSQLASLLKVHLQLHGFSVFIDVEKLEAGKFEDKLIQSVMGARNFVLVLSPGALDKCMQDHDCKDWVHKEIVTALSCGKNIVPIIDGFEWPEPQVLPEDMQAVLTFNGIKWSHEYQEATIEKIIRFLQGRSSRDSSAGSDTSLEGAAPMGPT
Sequence of Mitogen-activated protein kinase 7 (Homo sapiens) (Q13164 whole entry, looked up, the tested form may be a part): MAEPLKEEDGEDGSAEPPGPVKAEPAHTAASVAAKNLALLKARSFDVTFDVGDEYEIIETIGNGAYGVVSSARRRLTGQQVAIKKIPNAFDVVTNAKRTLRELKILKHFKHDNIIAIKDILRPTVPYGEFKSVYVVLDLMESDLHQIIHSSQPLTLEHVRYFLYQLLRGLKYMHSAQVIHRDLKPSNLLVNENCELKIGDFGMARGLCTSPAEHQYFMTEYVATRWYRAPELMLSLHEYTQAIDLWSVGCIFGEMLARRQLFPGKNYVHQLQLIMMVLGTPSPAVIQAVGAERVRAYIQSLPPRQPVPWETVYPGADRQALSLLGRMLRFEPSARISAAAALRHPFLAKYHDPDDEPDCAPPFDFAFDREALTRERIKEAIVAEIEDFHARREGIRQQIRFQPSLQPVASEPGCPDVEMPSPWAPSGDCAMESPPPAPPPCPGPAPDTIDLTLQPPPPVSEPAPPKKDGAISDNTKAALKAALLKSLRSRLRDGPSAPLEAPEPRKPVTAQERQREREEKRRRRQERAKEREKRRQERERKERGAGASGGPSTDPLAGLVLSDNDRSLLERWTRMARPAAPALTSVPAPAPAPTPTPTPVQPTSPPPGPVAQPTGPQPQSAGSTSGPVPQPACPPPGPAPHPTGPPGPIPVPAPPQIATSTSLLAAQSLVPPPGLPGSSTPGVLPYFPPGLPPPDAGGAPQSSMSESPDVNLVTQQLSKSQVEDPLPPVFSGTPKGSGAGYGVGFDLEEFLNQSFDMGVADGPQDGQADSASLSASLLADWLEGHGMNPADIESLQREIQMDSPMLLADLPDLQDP
Sequence of 6-phosphogluconate dehydrogenase, decarboxylating (Homo sapiens) (P52209 whole entry, looked up): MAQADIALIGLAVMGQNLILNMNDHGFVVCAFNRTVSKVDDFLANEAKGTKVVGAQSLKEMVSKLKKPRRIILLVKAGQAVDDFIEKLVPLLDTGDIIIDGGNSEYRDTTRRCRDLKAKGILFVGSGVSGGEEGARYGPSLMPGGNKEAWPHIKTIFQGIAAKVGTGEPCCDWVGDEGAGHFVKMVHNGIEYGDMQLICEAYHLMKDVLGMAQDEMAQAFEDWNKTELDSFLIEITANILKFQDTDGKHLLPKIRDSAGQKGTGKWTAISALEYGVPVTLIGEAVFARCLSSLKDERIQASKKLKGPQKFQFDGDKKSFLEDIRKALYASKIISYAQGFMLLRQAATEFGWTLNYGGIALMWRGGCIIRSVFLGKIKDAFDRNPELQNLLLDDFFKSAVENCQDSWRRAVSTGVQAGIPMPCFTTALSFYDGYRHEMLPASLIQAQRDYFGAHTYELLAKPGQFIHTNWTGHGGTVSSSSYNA

With `O=C1CCC(N2C(=O)c3ccccc3C2=O)C(=O)N1` (centres undefined) the nuclear beta-catenin stimulation ([1]; at 10 µM) was 2.4% (inactive), the nuclear beta-catenin stimulation ([1]; stimulation, at 2 µM) was 2.1% and the insulin secretion stimulation [2] was 0.6% (inactive). The viability decrease [3] was -12.6% (inactive), the tube area decrease [4] was 5.6% (inactive) and the GLP1 secretion stimulation [5] was -3.8% (inactive). The inhibition of viability [6] was 6.9% (inactive), the viability decrease (inhibition) [7] was 11.1% (inactive) and the viability decrease (inhibition) [8] was 53.7% (active). The inhibition [9] was -1.45% (inactive), the mean signal [10] was 238 (inactive) and the red/green cell ratio (normalised) [11] was 1.17 (inactive). The normalised cell number [11, 16] was 1.23, the normalised cell number [11, 17] was 1.44 and the z-score [12, 18] was -0.413 (inactive) and 0.577 (inactive) and -0.221 (inactive). The z-score [12, 19] was -0.261 and 0.0412 and -1.15, the viability ([13]; at 0.000305 µM, OCI-C5x cells, with rucaparib 10 µM, 100% = cells with rucaparib alone) was 117% (inactive) and the viability ([13]; at 0.000305 µM, OCI-C5x cells, without rucaparib) was 95% (active). For the same molecule, the viability ([13]; at 0.000305 µM, OCI-P5x cells, with rucaparib 20 µM, 100% = cells with rucaparib alone) was 99.4% (active), the viability ([13]; at 0.000305 µM, OCI-P5x cells, without rucaparib) was 103% (inactive) and the viability ([13]; at 0.00122 µM, OCI-C5x cells, with rucaparib 10 µM, 100% = cells with rucaparib alone) was 108% (inactive). The viability ([13]; at 0.00122 µM, OCI-C5x cells, without rucaparib) was 102% (inactive), the viability ([13]; at 0.00122 µM, OCI-P5x cells, with rucaparib 20 µM, 100% = cells with rucaparib alone) was 100% (inactive) and the viability ([13]; at 0.00122 µM, OCI-P5x cells, without rucaparib) was 109% (inactive). The viability ([13]; at 0.00488 µM, OCI-C5x cells, with rucaparib 10 µM, 100% = cells with rucaparib alone) was 110% (inactive), the viability ([13]; at 0.00488 µM, OCI-C5x cells, without rucaparib) was 99.5% (active) and the viability ([13]; at 0.00488 µM, OCI-P5x cells, with rucaparib 20 µM, 100% = cells with rucaparib alone) was 112% (inactive). The viability ([13]; at 0.00488 µM, OCI-P5x cells, without rucaparib) was 106% (inactive), the viability ([13]; at 0.0195 µM, OCI-C5x cells, with rucaparib 10 µM, 100% = cells with rucaparib alone) was 111% (inactive) and the viability ([13]; at 0.0195 µM, OCI-C5x cells, without rucaparib) was 109% (inactive). For the same molecule, the viability ([13]; at 0.0195 µM, OCI-P5x cells, with rucaparib 20 µM, 100% = cells with rucaparib alone) was 112% (inactive), the viability ([13]; at 0.0195 µM, OCI-P5x cells, without rucaparib) was 111% (inactive) and the viability ([13]; at 0.0781 µM, OCI-C5x cells, with rucaparib 10 µM, 100% = cells with rucaparib alone) was 113% (inactive). The viability ([13]; at 0.0781 µM, OCI-C5x cells, without rucaparib) was 104% (inactive), the viability ([13]; at 0.0781 µM, OCI-P5x cells, with rucaparib 20 µM, 100% = cells with rucaparib alone) was 107% (inactive) and the viability ([13]; at 0.0781 µM, OCI-P5x cells, without rucaparib) was 115% (inactive). The viability ([13]; at 0.313 µM, OCI-C5x cells, with rucaparib 10 µM, 100% = cells with rucaparib alone) was 114% (inactive), the viability ([13]; at 0.313 µM, OCI-C5x cells, without rucaparib) was 109% (inactive) and the viability ([13]; at 0.313 µM, OCI-P5x cells, with rucaparib 20 µM, 100% = cells with rucaparib alone) was 112% (inactive). The viability ([13]; at 0.313 µM, OCI-P5x cells, without rucaparib) was 119% (inactive), the viability ([13]; at 1.25 µM, OCI-C5x cells, with rucaparib 10 µM, 100% = cells with rucaparib alone) was 114% (inactive) and the viability ([13]; at 1.25 µM, OCI-C5x cells, without rucaparib) was 103% (inactive). For the same molecule, the viability ([13]; at 1.25 µM, OCI-P5x cells, with rucaparib 20 µM, 100% = cells with rucaparib alone) was 116% (inactive), the viability ([13]; at 1.25 µM, OCI-P5x cells, without rucaparib) was 117% (inactive) and the viability ([13]; at 5 µM, OCI-C5x cells, with rucaparib 10 µM, 100% = cells with rucaparib alone) was 116% (inactive). The viability ([13]; at 5 µM, OCI-C5x cells, without rucaparib) was 108% (inactive), the viability ([13]; at 5 µM, OCI-P5x cells, with rucaparib 20 µM, 100% = cells with rucaparib alone) was 114% (inactive) and the viability ([13]; at 5 µM, OCI-P5x cells, without rucaparib) was 115% (inactive). The remaining NAD [14] was 10 nM (inactive), the luciferase signal [15] was 36 AU (inactive) and the log fold change Tl+ flux (F380Y) was -0.00432 (inactive). The log fold change Tl+ flux (F380Y/beta1) was -0.0788 (inactive) and the log fold change Tl+ flux (F380Y/beta2Delta) was -0.0091 (inactive).
For `CCC(C)(C)C(=O)O[C@H]1C[C@@H](C)C=C2C=C[C@H](C)[C@H](CC[C@@H]3C[C@@H](O)CC(=O)O3)[C@H]21`, the nuclear beta-catenin stimulation ([1]; at 10 µM) was 15.9% (inactive), the nuclear beta-catenin stimulation ([1]; stimulation, at 2 µM) was 7.6% and the insulin secretion stimulation [2] was 13.1% (inactive). For the same molecule, the viability decrease [3] was 95.1% (active), the tube area decrease [4] was 91% (active) and the GLP1 secretion stimulation [5] was 28% (active). For the same molecule, the inhibition of viability [6] was 86% (active), the viability decrease (inhibition) [7] was 119% (active) and the viability decrease (inhibition) [8] was 77.8% (active). The inhibition [9] was 2.59% (inactive), the mean signal [10] was 230 (inactive) and the red/green cell ratio (normalised) [11] was 0.86 (inactive). For the same molecule, the normalised cell number [11, 16] was 0.75, the normalised cell number [11, 17] was 0.65 and the z-score [12, 18] was -2.63 (inactive) and -1.16 (inactive). The z-score [12, 19] was -0.283 and -0.755, the remaining NAD [14] was 10 nM (inactive) and the luciferase signal [15] was 220 AU (inactive). The log fold change Tl+ flux (F380Y) was 0.085 (inactive), the log fold change Tl+ flux (F380Y/beta1) was 0.0381 (inactive) and the log fold change Tl+ flux (F380Y/beta2Delta) was 0.0908 (active).
